This is an account of results in PubChem BioAssay.

Active and inactive are the calls of the source.

A short description of assay [1]: compounds binding Alexa647 anti-His antibody – biochemical, small-molecule microarray, 635 nm fluorescence, artefact control for SMM control protein annotation, primary screen (AID 1128).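 Note: score merges feature fluorescence with signal-to-noise for each printed compound spot.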 As to conditions: higher = more signal.
The test system of assay [2] is Human papillomavirus type 1a E7 protein (residues 1-88). In words: HPV1a E7 small-molecule binders, primary screen, biochemical, small-molecule microarray, residues 1-88, 635 nm (AID 1129). The following applies: small-molecule microarray binding, fluorescence 635 nm; higher = more signal.
Assay [3] has as its target Focal adhesion kinase 1 (Homo sapiens) (UniProt Q05397). Put plainly: PTK2 protein binding on printed compound slides – biochemical, small-molecule microarray, 635/667 nm fluorescence, BSA, DTT, primary screen (AID 1130).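 Note: composite of spot emission at 667 nm and signal to noise over triplicate slides.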 The following applies: 635 nm fluorescence, higher = more signal.
Assay [4] deals with Fibrinogen (Alexa647-labelled). Put plainly: Alexa647-fibrinogen binding to printed small molecules – biochemical, small-molecule microarray, 635/667 nm fluorescence, artefact control for SMM control-protein annotation, profiling panel (AID 1131).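 Note: z-score merges 667 nm fluorescence with per-spot signal-to-noise over triplicate slides.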 The following applies: fibrinogen-A647 binding fluorescence, higher = more signal.
For assay [5], the target named is Follistatin (Homo sapiens) (UniProt P19883). Put plainly: FST protein binding to printed compounds – biochemical, small-molecule microarray, 635/667 nm fluorescence, primary screen (AID 1132). As to conditions: 635 nm fluorescence, higher = more signal.
Assay [6] has as its target Fibroblast growth factor 2 (Homo sapiens) (UniProt P09038). Put plainly: basic fibroblast growth factor binding to printed compounds – biochemical, small-molecule microarray, 635/667 nm fluorescence, primary screen (AID 1133). The following applies: FGF2, fluorescence 635/667, higher = more signal.
Assay [7] is described as follows: JC-1 mitochondrial potential readout, lung cancer cells – cell-based, A549, JC-1 fluorescence, basal, 24 h, 100 nL, profiling panel (AID 1138).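 Note: A549 lung adenocarcinoma cells under basal conditions with no added stimulus; test concentration not given here.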 As to conditions: higher = more signal.
The test system of assay [8] is Lefty1. Put plainly: Lefty1 protein binding to printed compounds – biochemical, small-molecule microarray, 635/667 nm fluorescence, primary screen (AID 1139). As to conditions: fluorescence 635/667, higher = more signal.
Assay [9] relates to wheat germ agglutinin (Triticum aestivum), Alexa647-labelled. In words: Alexa647-WGA lectin binding to printed small molecules – biochemical, small-molecule microarray, 635/667 nm fluorescence, artefact control for SMM control-protein annotation, profiling panel (AID 1140).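 Note: score merges 667 nm feature emission with signal to noise over triplicate slides.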 The following applies: WGA-A647 binding, 635 nm fluorescence, higher = more signal.
Assay [10] has as its target Luciferin 4-monooxygenase (Photinus pyralis) (UniProt P08659). Put plainly: inhibition of purified Photinus pyralis luciferase – biochemical, luminescence, purified enzyme, 2006 set, primary screen (AID 1141).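 Note: cell-free assay with purified firefly luciferase at 100 ng per well in PBS; test concentration not given here.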 As to conditions: purified firefly luciferase, SteadyGlo luminescence, 30 min; higher = more signal, called active from +8 up or from −8 down.

Sequence of Luciferin 4-monooxygenase (Photinus pyralis) (P08659 whole entry, looked up): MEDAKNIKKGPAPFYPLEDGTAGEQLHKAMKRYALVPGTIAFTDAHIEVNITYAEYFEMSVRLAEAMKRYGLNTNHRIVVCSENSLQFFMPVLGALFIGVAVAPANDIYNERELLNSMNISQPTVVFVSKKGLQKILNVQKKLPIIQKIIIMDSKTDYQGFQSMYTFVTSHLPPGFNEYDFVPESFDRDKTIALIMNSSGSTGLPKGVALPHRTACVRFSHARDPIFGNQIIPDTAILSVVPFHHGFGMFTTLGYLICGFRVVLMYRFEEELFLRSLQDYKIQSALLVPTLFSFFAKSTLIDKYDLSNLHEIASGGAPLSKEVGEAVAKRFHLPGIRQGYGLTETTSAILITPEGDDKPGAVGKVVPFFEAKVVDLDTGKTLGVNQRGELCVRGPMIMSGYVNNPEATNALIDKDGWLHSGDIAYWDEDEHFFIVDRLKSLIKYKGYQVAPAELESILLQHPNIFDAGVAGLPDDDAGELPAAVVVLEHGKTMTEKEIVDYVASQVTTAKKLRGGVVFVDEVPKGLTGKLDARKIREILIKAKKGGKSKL
Sequence of Follistatin (Homo sapiens) (P19883 whole entry, looked up): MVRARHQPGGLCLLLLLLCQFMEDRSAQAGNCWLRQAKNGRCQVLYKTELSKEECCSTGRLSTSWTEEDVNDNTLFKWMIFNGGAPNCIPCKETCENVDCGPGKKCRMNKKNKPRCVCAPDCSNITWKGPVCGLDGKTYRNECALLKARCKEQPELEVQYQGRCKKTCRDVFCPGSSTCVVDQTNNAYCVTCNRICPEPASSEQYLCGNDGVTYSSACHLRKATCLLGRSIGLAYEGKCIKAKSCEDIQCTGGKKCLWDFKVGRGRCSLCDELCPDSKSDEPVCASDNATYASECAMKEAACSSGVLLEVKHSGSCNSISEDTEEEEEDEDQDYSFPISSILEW
Sequence of Focal adhesion kinase 1 (Homo sapiens) (Q05397 whole entry, looked up): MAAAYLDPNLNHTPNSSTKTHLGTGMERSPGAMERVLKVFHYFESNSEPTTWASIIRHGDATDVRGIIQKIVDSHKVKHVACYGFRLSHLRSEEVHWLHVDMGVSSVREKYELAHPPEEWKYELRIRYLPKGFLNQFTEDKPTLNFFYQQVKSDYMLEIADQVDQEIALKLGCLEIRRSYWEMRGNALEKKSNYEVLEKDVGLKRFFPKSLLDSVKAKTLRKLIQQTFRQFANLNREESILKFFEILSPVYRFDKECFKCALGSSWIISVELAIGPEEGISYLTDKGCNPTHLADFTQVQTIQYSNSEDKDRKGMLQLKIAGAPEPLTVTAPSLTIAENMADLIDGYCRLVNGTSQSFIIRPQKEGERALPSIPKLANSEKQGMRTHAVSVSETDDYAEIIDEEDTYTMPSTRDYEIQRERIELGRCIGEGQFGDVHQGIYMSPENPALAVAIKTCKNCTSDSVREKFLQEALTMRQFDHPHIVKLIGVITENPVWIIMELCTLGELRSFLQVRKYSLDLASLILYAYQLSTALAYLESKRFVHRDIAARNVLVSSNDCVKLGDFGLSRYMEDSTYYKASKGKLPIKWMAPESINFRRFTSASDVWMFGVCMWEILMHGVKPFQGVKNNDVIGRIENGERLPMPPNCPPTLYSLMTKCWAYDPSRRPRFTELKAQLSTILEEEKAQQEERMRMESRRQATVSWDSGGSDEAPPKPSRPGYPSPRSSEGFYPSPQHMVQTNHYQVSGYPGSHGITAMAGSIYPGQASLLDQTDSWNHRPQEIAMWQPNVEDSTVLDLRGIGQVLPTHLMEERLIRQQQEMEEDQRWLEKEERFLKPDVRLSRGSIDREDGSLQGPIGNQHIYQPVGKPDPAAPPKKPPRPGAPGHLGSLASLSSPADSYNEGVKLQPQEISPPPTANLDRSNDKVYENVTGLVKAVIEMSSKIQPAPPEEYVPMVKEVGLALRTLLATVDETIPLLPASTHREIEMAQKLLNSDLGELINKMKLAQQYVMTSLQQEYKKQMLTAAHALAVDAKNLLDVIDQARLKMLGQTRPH
Sequence of Fibroblast growth factor 2 (Homo sapiens) (P09038 whole entry, looked up): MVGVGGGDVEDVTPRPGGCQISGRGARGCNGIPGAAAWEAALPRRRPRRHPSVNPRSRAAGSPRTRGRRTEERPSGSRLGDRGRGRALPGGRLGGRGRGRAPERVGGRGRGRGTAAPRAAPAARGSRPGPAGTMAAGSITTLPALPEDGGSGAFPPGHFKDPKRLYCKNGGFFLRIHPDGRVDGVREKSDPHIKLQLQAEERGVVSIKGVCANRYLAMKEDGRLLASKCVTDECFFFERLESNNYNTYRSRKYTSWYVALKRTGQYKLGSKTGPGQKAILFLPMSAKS

As to `NC(=O)[C@H]1[C@@H]2C(=O)O[C@@H](c3ccccc3)[C@@H](c3ccccc3)N2[C@@H](c2ccc(OCCO)cc2)[C@]12C(=O)Nc1ccc(C#CCCO)cc12`, the composite z-score in [1] stood at 0.92; in assay [2], 1.18; in assay [3] it was 0.798; in assay [4], 0.746; in assay [5] it was 1.13; in assay [6] it was 0.35. For the same compound, the composite z-score came out at 0.551 in assay [8] and 0.9 in assay [9]. Also, the z-score is -0.262 in assay [7] and -1.05 (inactive) in [10].
For the compound `CCOC(=O)C1=C[C@@H](c2ccccc2)N(S(=O)(=O)c2ccc(C)cc2)[C@H]1c1ccc(OC)cc1`, the composite z-score was 0.546 in [1]; 0.957 in [2]; 0.501 in assay [3]; 0.935 in [4]; 0.609 in assay [5]; 0.217 in assay [6]. The figures for the composite z-score in assay [8] and in assay [9] were -0.0395 and 1.11, respectively. Moreover, the values for the z-score in assay [7] and in assay [10] were 1.77 and 1.51 (inactive), respectively.
On to `COCCOC(=O)N1C(=O)[C@@]2(c3cc(C#CCC(C(=O)OC)C(=O)OC)ccc31)[C@H](c1ccc(OCCO)cc1)N1[C@H](c3ccccc3)[C@H](c3ccccc3)OC(=O)[C@H]1[C@@H]2C(=O)N1CCc2cc(OC)c(OC)cc2C1`, for which the composite z-score stood at 1.75 in assay [1]; 1.22 in assay [2]; 0.919 in [3]; 0.889 in assay [4]; 1.37 in assay [5]; 1.5 in assay [6]. Further, the composite z-score in assay [8] came out at 1.4; in assay [9], 1.08. In addition, the results for the z-score in [7] and in assay [10] were -0.942 and -0.411 (inactive), respectively.
As to `C#CCN([C@@H](Cc1ccccc1)C(=O)OC)[C@@H](/C=C/C1CC1)[C@H](O)Cc1ccccc1`, the composite z-score in assay [1] was -0.429; in [2], -0.515; in assay [3], -0.157; in assay [4], -0.873; in [5], 0.722; in assay [6] it was -0.0248. Moreover, the composite z-score was determined as 0.166 in assay [8] and 0.0211 in assay [9]. Moreover, the results for the z-score in [7] and in [10] were 3.45 and 0.412 (inactive), respectively.
As for `O=C1OCCC=C[C@H]2OC34C=CCN(Cn5nnc6ccccc65)C(=O)[C@H]3N(CCCO)C(=O)[C@@H]4C12` (stereo not given in full), the composite z-score is -0.0275 in assay [1]; -1.46 in [2]; -0.519 in [3]; -0.975 in [4]; -0.676 in assay [5]; -0.446 in [6]. The results for the composite z-score in assay [8] and in [9] were -0.935 and -0.0152, respectively. Further, the z-score is -0.9 in assay [7] and 0.0251 (inactive) in assay [10].
As for `Oc1ccc2cc[n+](Cc3cc4c(cc3Br)OCO4)cc2c1`, the composite z-score is -0.706 in assay [1]; -1.93 in assay [2]; -0.947 in assay [3]; -1.38 in assay [4]; -0.145 in [5]; -0.387 in assay [6]. Further, the composite z-score in assay [8] was -1.15; in [9], 0.136. For the same compound, the z-score in assay [7] is 0.938; in assay [10], -1.13 (inactive).
`O=C1OCCC/C=C\[C@H]2OC34C=CCN(c5ccc6ccccc6c5)C(=O)[C@H]3N(CCO)C(=O)[C@@H]4C12` (stereo not given in full): the composite z-score in assay [1] was -0.218; in [2], -0.637; in assay [3] it was -0.774; in [4], -2.11; in assay [5], -1.2; in assay [6], -0.634. Besides, the composite z-score in [8] is -1.22; in assay [9] it was 1.13. The z-score was -0.817 in assay [7] and 0.235 (inactive) in [10].
Turning to `C=C(COC)/C(=C/C[C@H](OC(=O)c1ccncc1)c1ccccc1OCCO)c1cc(C(=O)OC)ccc1OC`, the composite z-score in assay [1] was found to be 0.717; in assay [2], 1.06; in assay [3], 0.319; in assay [4], 0.148; in assay [5] it was 1.17; in assay [6], 0.66. For the same compound, the composite z-score in assay [8] stood at 1.32; in assay [9], 0.925. The results for the z-score in [7] and in assay [10] were 0.416 and -0.756 (inactive), respectively.
`CN(C)c1ccc(C(O)C2C=CC3C(=O)NC(=O)C3N2Nc2ccccn2)cc1` (stereo not given): the composite z-score in [1] was found to be 0.909; in [2], 0.683; in assay [3], 0.304; in [4], 0.309; in [5], 1.32; in assay [6], 0.417. In addition, the composite z-score in assay [8] stood at 0.783; in assay [9] it was 0.423. Further, the z-score in assay [7] is 0.229; in assay [10], -0.866 (inactive).
In the case of `[N-]=[N+]=Nc1ccccc1[C@H]1OC(c2ccc(OCCCO)cc2)=N[C@@]1(Cc1ccccc1)C(=O)NCCN1CCOCC1`, the composite z-score in assay [1] came to 1.65; in assay [2] it was 1.23; in assay [3], 0.309; in [4] it was 0.996; in [5] it was 1.21; in assay [6], 0.989. Besides, the composite z-score in assay [8] was determined as 0.624; in [9] it was 1.2. Also, the z-score in [7] was 2.49; in assay [10], -4.32 (inactive).
On to `CC(C)[Si]1(C(C)C)OCc2cc(C3CC3)nc(-c3ccc(Oc4ccccc4)cc3)c21`, for which the composite z-score in assay [1] was -0.33; in assay [2] it was -1.1; in [3], -0.0826; in assay [4], -0.753; in assay [5], -0.538; in assay [6], -0.206. Moreover, the composite z-score in assay [8] is -0.365; in assay [9], -0.596. In addition, the z-score in assay [7] was 0.546; in assay [10], -0.311 (inactive).
